Among all 340,000 compounds or so, about 2,100 (0.62%) were called active.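 The calls were made as follows: active = first-screen hits whose inhibition reached a set limit at any dose in the follow-up dose series; inconclusive = inhibition above the set first-screen limit but never retested; inactive = the rest.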 Only a sample is shown. Entries with a potency or affinity are not part of this list.
What follows are molecules tested against Rac GTPase-activating protein 1 (Homo sapiens) (UniProt Q9H0H5) (assay: MgcRacGAP GTPase-activating activity inhibitors, confirmation, biochemical, ADP Hunter fluorescence, primary and confirmatory (AID 624330;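 also: fluorescence reports GDP produced by GAP-driven GTP hydrolysis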)). Details: MgcRacGAP-stimulated Rac1 GTP hydrolysis, at 30 µM, active compounds read high, GST-tagged Rac1 F28L mutant substrate.
Rac GTPase-activating protein 1 (Homo sapiens), sequence (Q9H0H5 whole entry, looked up): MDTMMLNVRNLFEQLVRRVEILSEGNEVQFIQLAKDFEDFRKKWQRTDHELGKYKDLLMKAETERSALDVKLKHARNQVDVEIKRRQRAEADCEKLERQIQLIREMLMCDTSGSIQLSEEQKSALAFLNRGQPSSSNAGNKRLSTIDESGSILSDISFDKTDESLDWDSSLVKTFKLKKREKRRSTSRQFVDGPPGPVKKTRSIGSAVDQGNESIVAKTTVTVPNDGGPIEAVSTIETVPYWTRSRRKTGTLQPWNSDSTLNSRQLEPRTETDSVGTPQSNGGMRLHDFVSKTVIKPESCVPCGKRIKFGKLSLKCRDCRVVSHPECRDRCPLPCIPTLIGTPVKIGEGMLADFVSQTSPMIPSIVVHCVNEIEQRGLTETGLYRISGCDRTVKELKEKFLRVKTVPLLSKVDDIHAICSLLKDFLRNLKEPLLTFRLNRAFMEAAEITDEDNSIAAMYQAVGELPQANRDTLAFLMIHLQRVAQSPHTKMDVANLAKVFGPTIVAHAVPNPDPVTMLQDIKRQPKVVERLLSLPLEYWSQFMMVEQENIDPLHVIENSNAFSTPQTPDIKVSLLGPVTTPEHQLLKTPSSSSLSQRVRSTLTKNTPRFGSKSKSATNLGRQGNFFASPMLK

inhibition, inactive:
Cc1occc1-c1nnc(SCCCC(=O)c2ccc(F)cc2)n1C 14.1%
NNC(=S)NCCc1ccccc1 6.19%
CC(C(=O)N1CCc2ccccc21)N1CCN(c2ccccn2)CC1 (configuration not stated) 6.14%
CC(C(=O)Nc1ccccc1)N1CCN(c2ccccn2)CC1 (configuration not stated) 7.75%
O=C(CNC(=O)Cc1ccccc1)NCc1cccc(C(F)(F)F)c1 1.1%
CCN(Cc1ccncc1)C(=O)c1cccs1 -1.7%
O=C(CC1CCCC1)N1CCCC(Nc2cccc(F)c2)C1 (configuration not stated) 7.36%
CC1CC(C)CN(C(=O)Cn2c(=O)n(CCCC(=O)NCc3ccco3)c(=O)c3sccc32)C1 (configuration not stated) 9.26%
CCOc1cc2c(cc1OCC)C(c1ccccc1)N(c1ccccc1)C(=O)C2 (configuration not stated) 1.91%
CCn1c(/C=C/c2ccc(F)cc2)nc2ccccc2c1=O 8.84%
O=c1c2ccccc2nc(/C=C/c2ccc(O)cc2)n1CCc1ccccc1 4.64%
C=CCn1c(C)nc2ccccc2c1=O 2.89%
Cn1c(/C=C/c2ccccc2)nc2ccccc2c1=O 5.36%
CCN(CC)C(=O)CSc1nc2ccccc2c(=O)n1-c1ccccc1OC -9.96%
COc1ccccc1-n1c(SCC(=O)N2CCOCC2)nc2ccccc2c1=O -0.91%
CCn1c(/C=C/c2ccccc2)nc2ccccc2c1=O 10.4%
O=c1c2ccccc2nc(N/N=C/c2ccc(O)cc2)n1O 18.1%
O=C(CSc1nncn1-c1ccccc1)Nc1ccccc1F 3.06%
COc1ccccc1/C=C/C(=O)OCC(=O)N1CCN(S(=O)(=O)c2ccc(C)cc2C)CC1 6.05%
CC(OC(=O)c1ccc(Cl)nc1)C(=O)Nc1ccc(S(=O)(=O)N2CCCC2)cc1 (configuration not stated) 4.67%
C[C@@]12C(=O)N(CC3CC3)CC(=O)N1[C@H](C1CC1)[C@@H]1C(=O)N(c3ccccc3)C(=O)[C@@H]12 7.67%
Cc1cc(C)n2c(SCC(=O)NCc3ccc4c(c3)OCO4)nnc2n1 11.5%
CSCCC(NC(=O)c1ccccc1Br)C(=O)N1CCN(C/C=C/c2ccccc2)CC1 (configuration not stated) 9.7%
COc1ccc(Cl)cc1NS(=O)(=O)N1CCOCC1 6.51%
CC1C(=O)NN=C1C(=O)N/N=C/c1ccco1 (configuration not stated) 14.2%
COc1ccc(OC)c(/C=N/NC(=O)CC2C(=O)NN=C2C)c1 (configuration not stated) 3.85%
COc1ccc(/C=N\NC(=O)C2=NNC(=O)C2C)cc1 (configuration not stated) 13.9%
CC1C(=O)NN=C1C(=O)N/N=C/c1cccs1 (configuration not stated) 17.2%
COc1cc(OC)c(OC)cc1/C=N/NC(=O)CC1C(=O)NN=C1C (configuration not stated) 4.43%
CC1C(=O)NN=C1C(=O)N/N=C\C(Br)=C\c1ccccc1 (configuration not stated) 20.2%
CCOC(=O)C1C(=O)NC(C(=O)OCC)(C(=O)OCC)C1C(C)CC (configuration not stated) 6.57%
CC1CCCC(NC(=O)COC(=O)/C=C/c2ccco2)C1C (configuration not stated) 2.8%
CNCCCOc1cccc(OC(C)C)c1 16.9%
CCc1ccccc1N(C(=O)c1ccco1)C(C(=O)NC1CCCC1)c1cccnc1 (configuration not stated) 4.45%
CN(CC(=O)NCC1CCCO1)S(=O)(=O)c1ccc(Br)cc1 (configuration not stated) 7.12%
C/C(N)=C(/C#N)C(=O)COC(=O)C1CCN(S(=O)(=O)c2cccs2)CC1 -1.72%
CC(=O)Nc1ccc(C(=O)N2CCc3cc4c(cc3C2C)OCCCO4)cc1 (configuration not stated) 1.24%
COC(=O)C[C@H]1C[C@@H]2c3cc(NC(=O)Nc4ccc(F)cc4)ccc3O[C@@H]2[C@@H](CO)O1 7.07%
O=c1[nH]n(-c2ccccc2)c(=O)c2ccccc12 -1.66%
O=c1ccc(=O)n(-c2ccccc2)[nH]1 2.41%
O=C(O)CSCC(=O)Nc1ccc(C(=O)O)cc1 7.72%
COc1cc(CNCCO)ccc1OCCc1ccccc1 5.16%
COc1cccc(Nc2ccccc2C(=O)O)c1 7.48%
O=C(O)c1ccccc1Nc1ccccc1C(=O)O 2%
CC(Oc1ccccc1)C(=O)Nc1cccc(F)c1 (configuration not stated) 3.1%
Cc1cc(C)cc(N)c1 6.83%
Cc1cc(N)cc(C)c1-c1c(Br)cc(N)cc1Br 10.2%
O=C(CCC(=O)OCc1cccc([N+](=O)[O-])c1)Nc1ccccc1Cl 2.82%
COc1ccc(C(=O)NCCc2nnc3ccc(SCC(=O)NCc4ccc(F)cc4)nn23)cc1 -0.6%
Cc1onc(-c2ccccc2Cl)c1C(=O)NNC(=O)c1nn(C)cc1Cl 1.82%
O=C(c1cc(COc2ccc(F)c(F)c2)on1)N1CCN(C/C=C/c2ccccc2)CC1 -6.39%
Nc1nc(N)c2cc(Sc3ccc(Cl)cc3)ccc2n1 11.7%
Nc1nc(N)c2cc(Sc3cccc(C(F)(F)F)c3)ccc2n1 5.58%
Cc1nc(Cc2nnc(SCC(=O)N3CCN(c4ccccc4)CC3)o2)cs1 5.08%
Cc1nc(Cc2nnc(SCC(=O)N3CCN(c4ccc(F)cc4)CC3)o2)cs1 0.95%
CC(C)(C)C(=O)Nc1nc(=S)ss1 11.6%
CC(=O)Nc1nc(=S)ss1 12.7%

Reference: PubChem BioAssay AID624330 (Southern Research Specialized Biocontainment Screening …, 2012)
